This note sets out measurements from PubChem BioAssay AID642 (Vanderbilt High Throughput Screening Facility, 2007).

SMILES strings stand for the structures. The whole screen tested about 2,200 compounds, of which about 2,000 (91%) were called active.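 How the source made its calls: active means luminescence in either of two replicates above the same-plate mean plus 3 SD of the low-dose dopamine control; inactive means the rest.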 So high a share suggests a set chosen from earlier hits. These entries were drawn from the full list.

For the assay, the target named is D(1A) dopamine receptor (Homo sapiens) (UniProt P21728). The assay is described as follows: potentiation of dopamine EC30 D1 response – cell-based, HEK293 D1, CRE-luciferase, duplicate, confirmation (AID 642). The settings on record: at 10 µM, active compounds read high.
D(1A) dopamine receptor (Homo sapiens), sequence (P21728 whole entry, looked up): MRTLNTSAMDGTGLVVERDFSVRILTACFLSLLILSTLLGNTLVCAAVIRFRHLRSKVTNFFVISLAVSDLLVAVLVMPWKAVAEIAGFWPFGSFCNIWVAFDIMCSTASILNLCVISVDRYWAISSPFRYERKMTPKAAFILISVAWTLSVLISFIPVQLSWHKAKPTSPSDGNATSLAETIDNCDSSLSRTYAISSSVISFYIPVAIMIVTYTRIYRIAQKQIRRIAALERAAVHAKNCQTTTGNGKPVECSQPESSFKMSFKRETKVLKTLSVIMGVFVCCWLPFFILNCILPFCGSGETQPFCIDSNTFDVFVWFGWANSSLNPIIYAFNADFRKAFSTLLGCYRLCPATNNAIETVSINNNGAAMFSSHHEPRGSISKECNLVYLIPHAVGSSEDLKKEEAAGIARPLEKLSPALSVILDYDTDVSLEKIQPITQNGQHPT
With `CCC(=NCc1ccco1)c1c(O)n(Cc2ccccc2)c(=O)[nH]c1=O`, the luminescence was 18900 (active).
